# Data taken from the supplement of paper PMC4166925.
# ± gives the standard deviation of the averaged measurements. The full ranking holds about 33,000 sequences; the median of “E-score (dimensionless, -0.5 to 0.5)” is about -0.046, and the highest 2% start at about 0.36. What follows is part of a selection rich in the highest values, with near analogues and random picks from the rest.
# System: T1, SpTbr T-box DNA-binding domain (GST fusion)
# T1 sequence: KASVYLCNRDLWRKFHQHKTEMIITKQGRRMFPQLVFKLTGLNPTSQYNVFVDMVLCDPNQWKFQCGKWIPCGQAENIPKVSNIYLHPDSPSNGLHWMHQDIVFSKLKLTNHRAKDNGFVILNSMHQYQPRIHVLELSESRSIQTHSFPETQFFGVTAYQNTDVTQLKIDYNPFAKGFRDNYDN
# Assay: PBM E-score of 8-mer (E-score (dimensionless, -0.5 to 0.5)); Tbr is Tbrain of the sea star Patiria miniata (Pm) or the sea urchin Strongylocentrotus purpuratus (Sp); higher = stronger binding preference
# Details: the construct has about 5 more residues each side
# Method in brief: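 Primer extension turned Universal Agilent oligonucleotide arrays double-stranded. They were incubated with 200 nM protein in PBS (pH 7.5); the protein was a GST-fused Tbr T-box DNA-binding domain expressed in BL21 E. coli at 20 °C and purified on glutathione. Every ungapped 8-mer was scored from the scanned, quantified probe intensities, and the Universal PBM Analysis Suite gave each an enrichment E-score averaged over duplicate arrays.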
row,Sequence,PBM E-score of 8-mer
1,AGTGAGAA,0.422 ± 0.014
2,CCCGTTAC,-0.0493 ± 0.068
3,ACTTGTAC,-0.109 ± 0.04
4,ACCCCCCT,-0.162 ± 0.03
5,CCTAACCG,-0.163 ± 0.039
6,GGACCTCC,-0.327 ± 0.017
7,GCGCGTGA,0.344 ± 0.033
8,CTGTGTCA,0.247 ± 0.015
9,CTTCTGCA,0.00227 ± 0.035
10,TGTCGACA,0.384 ± 0.01
11,CATGCGCC,-0.226 ± 0.0069
12,CGGAGCCA,-0.164 ± 0.067
13,CAGTGACA,0.329 ± 0.0062
14,GACCTCAC,0.137 ± 0.049
15,CCCGCCTA,-0.0474 ± 0.13
16,CAGAGGAG,-0.063 ± 0.011
17,TGACACCA,0.419 ± 0.0076
18,CACTCGGC,0.143 ± 0.021
19,AAAGTGAG,0.217 ± 0.0053
20,CATCGCAG,0.109 ± 0.046
21,GACAGTGC,0.152 ± 0.025
22,GACACCAC,0.367 ± 0.039

row,Sequence,PBM E-score of 8-mer
1,ATTCACAG,0.395 ± 0.025
2,ACAACACA,0.349 ± 0.0079
3,TCATTACA,-0.0133 ± 0.029
4,AACCTGCG,0.0936 ± 0.029
5,CACTTGCA,0.336 ± 0.012
6,AGATCCAT,-0.205 ± 0.039
7,GCCACGGC,-0.0294 ± 0.015
8,AAACCTCT,-0.292 ± 0.061
9,CACCTCTG,0.3929 ± 0.0014
10,AAGGTGAA,0.187 ± 0.0077
11,GTCAACAC,0.434 ± 0.0065
12,TTGCGAAA,0.33 ± 0.038
13,ACACCACT,0.269 ± 0.02
14,CCCACCTA,0.282 ± 0.013
15,CCCTTGCG,-0.0683 ± 0.034
16,CTTCACAA,0.32 ± 0.0058
17,CTTGACGC,0.324 ± 0.011
18,AGAGGGCC,-0.194 ± 0.097
19,CGATCAGC,0.0172 ± 0.057
20,ACGCCTCT,0.30412 ± 0.00015
21,AGGGAGCC,-0.14 ± 0.027
22,ATTCTGTG,-0.0566 ± 0.036

row,Sequence,PBM E-score of 8-mer
1,AGCAAAAG,-0.191 ± 0.046
2,AATGTGGC,0.219 ± 0.02
3,ATGCCCAT,-0.184 ± 0.01
4,ATATCCAT,-0.037 ± 0.059
5,CCAGGTGA,0.306 ± 0.012
6,GTTGTCAA,0.3671 ± 0.0033
7,AAAGTAGC,-0.0267 ± 0.0034
8,AGTGTGGA,0.373 ± 0.035
9,AGAGGAGA,-0.116 ± 0.043
10,CACGCCTA,0.375 ± 0.016
11,GAGGACAC,0.155 ± 0.015
12,GTGTTAGA,0.384 ± 0.0066
13,AGTTGACA,0.4138 ± 0.001
14,CTCGTATA,-0.142 ± 0.0069
15,GAAGGTAC,-0.239 ± 0.019
16,CAAGTGTC,0.351 ± 0.012
17,AAAAGTGT,0.39 ± 0.016
18,AGCATTAT,0.00754 ± 0.061
19,GTGCTAAC,0.432 ± 0.012
20,AGGTGGTC,-0.117 ± 0.11
21,AAATGTGC,0.151 ± 0.076
